Laboratory results as given in PubChem BioAssay (NCI).
Compounds without any hit were thinned out: in the full panel of roughly 83,000, 20% have a hit.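 Cell lines were cultured in 96-well plates, exposed to a single compound concentration, and assessed for percent growth 48 hours later.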 Calls of active or inactive are those of the source. How the source made its calls: active means growth percent below 10; inactive means the rest.

Each molecule was assayed on MDA-MB-468 breast (assay: NCI-60 one-dose screen, 48 h (100 = growth as untreated, 0 = no growth, -100 = all killed)). Conditions: 10 µM unless noted.

SMILES	growth
Cc1cc(Nc2nc(N3CCOCC3)nc3ccccc23)n[nH]1	55.9% (inactive)
CNC(=O)c1cncc(Cn2nc(C)c(NC(=O)c3ccc(COc4ccc(C(F)(F)F)cc4C)cc3)c2C)c1	10.7% (inactive)
O=C(CN1CCN(c2cc(=O)n(-c3ccccc3)c3ccccc23)CC1)Nc1nc(-c2ccccc2)cs1	13.3% (inactive)
O=C(CCCl)OCCOc1ccccc1	107% (inactive)
CCCCCCCCCCCCCCCCCCNCc1ccc(Cl)cc1	-71.9% (active)
O=c1oc2ccc(I)cc2c(=O)n1-c1ccc(I)cc1F	-2.07% (active)
CCN1CCN(C(=O)[C@]23CCC(C)(C)C[C@@H]2C2=CC[C@@H]4[C@@]5(C)C/C(=C/c6cccnc6)C(=O)C(C)(C)[C@@H]5CC[C@@]4(C)[C@]2(C)CC3)CC1	-6.42% (active)
CCCC(=O)c1cccs1	96.9% (inactive)
COc1cc(Cn2cc(F)c(=O)[nH]c2=O)cc(OC)c1	106% [50 µM] (inactive)
COc1cc(-c2nc(SCc3ccc(C)cc3)[nH]c(=O)c2C#N)ccc1OCc1ccccc1	87.3% (inactive)
Cn1c(=O)c2c(nc(NC3=NS(=O)(=O)c4ccccc43)n2CC(=O)N2CCc3ccccc32)n(C)c1=O	102% (inactive)
CN(C)CCOc1nc2ccccc2c2c1-c1ccc(Cl)cc1C2=O	-51.1% (active)
CN1CCN(c2ccc(Nc3nc(NCCCNS(=O)(=O)c4ccc(F)cc4)c4sccc4n3)cc2)CC1	25.9% (inactive)
